Targets with a hit are over-represented here; the source holds about 8,800 in all. About 0.5% of all pairs of compound and target were hits.
Key:
Assay in all cases: log2 fold change, soluble protein after heating vs DMSO (PISA); higher = thermal stabilisation; K562 lysate, 10 uM; active = over 0.2 and 3.5 SD of the protein, either way, in both replicates (recomputed)
[1] = compound: C1=CC=C(C=C1)[C@H](COC2=CC3=C(C=C2)NC(=O)N3)NC(=O)C4=CC=CN(C4=O)CC5=CC(=C(C=C5)F)F
Method in brief: (§1)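 Thermal stability, expressed as log-two fold change relative to solvent controls, is given from duplicates. Crude K562 extract in PBS pH 7.4 with 1 mM MgCl2, at 1 mg/mL protein, was treated with 10 μM compound for 30 min and heated in aliquots for 3 min across 48°C-58°C. After pooling, adjustment to 0.5% NP-40 at 4°C and centrifugation at 21,000xg for 90 min, supernatant protein was measured by TMTpro 16plex LC-MS/MS with channel sums equalised.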

[2] = compound: CC1=C(SC2=C1C(=N[C@H](C3=NN=C(N32)C)CC(=O)N)C4=CC=C(C=C4)Cl)C
Method in brief: as §1

[3] = compound: CC1=C2C(=CC=C1)N=C(N(C2=O)C3=CC=CC=C3C)CN4C=NC5=C(N=CN=C54)N
Method in brief: as §1

[4] = compound: Cc1sc2c(c1C)C(c1ccc(Cl)cc1)=N[C@@H](CC(=O)OC(C)(C)C)c1nnc(C)n1-2
Method in brief: as §1

[5] = compound: c1ccc([C@@H]2C[C@H]2NC2CCNCC2)cc1
Method in brief: as §1

Measured: log2 fold change

UQCRC2 (UniProt P22695)
inactive: [1] 0.003 | [2] 0.037 | [3] -0.007 | [4] 0.006 | [5] -0.015

YDJC (UniProt A8MPS7)
inactive: [1] 0.001 | [2] -0.012 | [3] -0.003 | [4] 0.012 | [5] 0.018

ZNF318 (UniProt Q5VUA4)
inactive: [1] -0.017 | [2] 0.133 | [3] 0 | [4] 0.018 | [5] 0.038

VPS13C (UniProt Q709C8)
inactive: [1] -0.111 | [2] -0.002 | [3] 0.061 | [4] 0.018 | [5] 0.008

WDR7 (UniProt Q9Y4E6)
inactive: [1] 0.055 | [2] 0.011 | [3] 0.019 | [4] 0.029 | [5] -0.027

VANGL1 (UniProt Q8TAA9)
UniProt Q8TAA9, sequence (Q8TAA9 whole entry, looked up): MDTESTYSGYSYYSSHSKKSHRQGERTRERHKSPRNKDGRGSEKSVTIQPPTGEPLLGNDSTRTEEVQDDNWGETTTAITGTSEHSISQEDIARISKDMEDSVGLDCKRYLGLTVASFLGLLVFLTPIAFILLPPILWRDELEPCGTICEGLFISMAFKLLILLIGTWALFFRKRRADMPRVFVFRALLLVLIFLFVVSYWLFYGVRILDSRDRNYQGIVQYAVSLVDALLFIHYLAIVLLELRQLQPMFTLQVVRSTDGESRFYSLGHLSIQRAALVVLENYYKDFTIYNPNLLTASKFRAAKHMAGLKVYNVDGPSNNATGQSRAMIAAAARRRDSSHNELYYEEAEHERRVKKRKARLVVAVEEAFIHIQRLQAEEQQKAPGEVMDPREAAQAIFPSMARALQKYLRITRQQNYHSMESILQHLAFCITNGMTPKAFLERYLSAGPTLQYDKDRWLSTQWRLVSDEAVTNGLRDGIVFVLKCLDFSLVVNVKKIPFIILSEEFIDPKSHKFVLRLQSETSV
inactive: [1] 0.064 | [2] 0.088 | [3] -0.055 | [4] -0.004 | [5] -0.076

YTHDF3 (UniProt Q7Z739)
inactive: [1] -0.111 | [2] 0.021 | [3] 0.063 | [4] -0.01 | [5] -0.018

USP3 (UniProt Q9Y6I4)
UniProt Q9Y6I4, sequence (Q9Y6I4 whole entry, looked up): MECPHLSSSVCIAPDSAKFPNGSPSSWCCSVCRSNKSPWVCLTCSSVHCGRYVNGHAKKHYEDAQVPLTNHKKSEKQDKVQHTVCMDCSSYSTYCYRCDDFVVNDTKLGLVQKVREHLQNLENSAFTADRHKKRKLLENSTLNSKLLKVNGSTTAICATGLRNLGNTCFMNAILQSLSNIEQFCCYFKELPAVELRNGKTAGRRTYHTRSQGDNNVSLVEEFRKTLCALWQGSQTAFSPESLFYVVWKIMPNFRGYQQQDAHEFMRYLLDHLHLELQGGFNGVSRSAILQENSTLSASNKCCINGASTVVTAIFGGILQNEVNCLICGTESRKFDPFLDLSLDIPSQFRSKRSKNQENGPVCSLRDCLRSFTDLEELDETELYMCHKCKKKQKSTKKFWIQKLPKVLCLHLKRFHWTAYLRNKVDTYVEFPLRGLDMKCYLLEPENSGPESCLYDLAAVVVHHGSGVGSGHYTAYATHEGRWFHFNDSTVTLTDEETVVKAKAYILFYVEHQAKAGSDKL
inactive: [1] 0.026 | [2] 0.006 | [3] -0.056 | [4] -0.044 | [5] 0.073

YWHAQ (UniProt P27348)
inactive: [1] 0.002 | [2] 0.021 | [3] -0.001 | [4] 0.076 | [5] 0.181

VTN (UniProt P04004)
inactive: [1] -0.009 | [2] -0.039 | [3] -0.094 | [4] -0.053 | [5] -0.222

YES1 (UniProt P07947)
UniProt P07947, sequence (P07947 whole entry, looked up): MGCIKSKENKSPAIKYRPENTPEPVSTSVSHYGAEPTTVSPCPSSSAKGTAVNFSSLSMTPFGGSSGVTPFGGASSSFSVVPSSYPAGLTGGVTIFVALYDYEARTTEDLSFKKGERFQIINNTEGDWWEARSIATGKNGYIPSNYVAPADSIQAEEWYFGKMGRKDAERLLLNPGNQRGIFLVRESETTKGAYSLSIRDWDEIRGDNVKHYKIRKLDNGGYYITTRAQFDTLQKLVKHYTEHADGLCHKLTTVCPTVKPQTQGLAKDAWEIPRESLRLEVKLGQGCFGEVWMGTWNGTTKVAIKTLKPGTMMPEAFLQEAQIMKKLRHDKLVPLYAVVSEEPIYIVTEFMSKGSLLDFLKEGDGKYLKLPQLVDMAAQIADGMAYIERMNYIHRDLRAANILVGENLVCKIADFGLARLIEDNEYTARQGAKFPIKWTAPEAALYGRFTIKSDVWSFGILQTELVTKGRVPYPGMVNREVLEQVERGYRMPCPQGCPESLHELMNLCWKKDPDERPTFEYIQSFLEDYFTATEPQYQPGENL
inactive: [1] -0.068 | [2] -0.099 | [3] 0.009 | [4] -0.045 | [5] 0

USP9X (UniProt Q93008)
inactive: [1] -0.033 | [2] 0.005 | [3] 0.014 | [4] 0.008 | [5] -0.001

WDR41 (UniProt Q9HAD4)
inactive: [1] 0.043 | [2] 0.013 | [3] 0.02 | [4] -0.047 | [5] -0.012

VAC14 (UniProt Q08AM6)
inactive: [1] -0.008 | [2] -0.008 | [3] 0.042 | [4] -0.012 | [5] 0.001

UNC13D (UniProt Q70J99)
UniProt Q70J99, sequence (Q70J99 whole entry, looked up): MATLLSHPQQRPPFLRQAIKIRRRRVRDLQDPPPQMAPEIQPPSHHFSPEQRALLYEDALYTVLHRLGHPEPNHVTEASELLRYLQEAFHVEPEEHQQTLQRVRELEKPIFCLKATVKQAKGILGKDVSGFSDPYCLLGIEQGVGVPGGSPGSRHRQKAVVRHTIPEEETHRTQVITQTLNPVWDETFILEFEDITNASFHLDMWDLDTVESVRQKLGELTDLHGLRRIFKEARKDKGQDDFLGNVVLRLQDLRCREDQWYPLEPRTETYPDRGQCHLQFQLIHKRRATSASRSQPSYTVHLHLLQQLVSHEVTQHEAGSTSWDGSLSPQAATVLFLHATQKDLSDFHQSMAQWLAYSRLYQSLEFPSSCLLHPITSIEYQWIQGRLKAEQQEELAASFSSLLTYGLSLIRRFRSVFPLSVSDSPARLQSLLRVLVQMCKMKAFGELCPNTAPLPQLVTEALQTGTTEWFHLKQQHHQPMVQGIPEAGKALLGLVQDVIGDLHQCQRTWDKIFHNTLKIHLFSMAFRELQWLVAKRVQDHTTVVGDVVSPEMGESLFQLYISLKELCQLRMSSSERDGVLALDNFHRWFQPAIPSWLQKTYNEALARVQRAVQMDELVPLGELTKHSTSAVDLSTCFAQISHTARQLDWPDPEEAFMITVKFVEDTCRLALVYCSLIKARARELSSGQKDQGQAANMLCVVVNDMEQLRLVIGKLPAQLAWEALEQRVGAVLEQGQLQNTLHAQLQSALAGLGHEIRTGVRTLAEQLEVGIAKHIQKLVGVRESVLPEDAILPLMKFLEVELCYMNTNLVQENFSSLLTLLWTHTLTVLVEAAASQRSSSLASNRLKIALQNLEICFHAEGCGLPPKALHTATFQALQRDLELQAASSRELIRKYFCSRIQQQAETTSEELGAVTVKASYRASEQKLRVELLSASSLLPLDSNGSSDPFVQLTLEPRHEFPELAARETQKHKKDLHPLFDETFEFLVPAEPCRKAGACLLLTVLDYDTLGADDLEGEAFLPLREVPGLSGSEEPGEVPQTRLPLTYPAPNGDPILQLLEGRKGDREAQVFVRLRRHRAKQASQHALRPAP
inactive: [1] -0.032 | [2] 0.067 | [3] 0.044 | [4] 0.025 | [5] 0.024

ZNF593 (UniProt O00488)
UniProt O00488, sequence (O00488 whole entry, looked up): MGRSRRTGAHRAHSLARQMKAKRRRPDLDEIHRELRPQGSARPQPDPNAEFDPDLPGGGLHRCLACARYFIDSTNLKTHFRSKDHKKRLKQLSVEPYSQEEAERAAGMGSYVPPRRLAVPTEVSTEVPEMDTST
inactive: [1] -0.038 | [2] 0.051 | [3] 0.008 | [4] 0.127 | [5] 0.035

ZNF451 (UniProt Q9Y4E5)
inactive: [1] -0.038 | [2] 0.03 | [3] -0.014 | [4] 0.018 | [5] 0.009

VPS11 (UniProt Q9H270)
inactive: [1] -0.018 | [2] -0.001 | [3] 0.044 | [4] 0.048 | [5] 0.029

YRDC (UniProt Q86U90)
inactive: [1] -0.009 | [2] 0.02 | [3] -0.046 | [4] -0.029 | [5] -0.053

ZBTB33 (UniProt Q86T24)
UniProt Q86T24, sequence (Q86T24 whole entry, looked up): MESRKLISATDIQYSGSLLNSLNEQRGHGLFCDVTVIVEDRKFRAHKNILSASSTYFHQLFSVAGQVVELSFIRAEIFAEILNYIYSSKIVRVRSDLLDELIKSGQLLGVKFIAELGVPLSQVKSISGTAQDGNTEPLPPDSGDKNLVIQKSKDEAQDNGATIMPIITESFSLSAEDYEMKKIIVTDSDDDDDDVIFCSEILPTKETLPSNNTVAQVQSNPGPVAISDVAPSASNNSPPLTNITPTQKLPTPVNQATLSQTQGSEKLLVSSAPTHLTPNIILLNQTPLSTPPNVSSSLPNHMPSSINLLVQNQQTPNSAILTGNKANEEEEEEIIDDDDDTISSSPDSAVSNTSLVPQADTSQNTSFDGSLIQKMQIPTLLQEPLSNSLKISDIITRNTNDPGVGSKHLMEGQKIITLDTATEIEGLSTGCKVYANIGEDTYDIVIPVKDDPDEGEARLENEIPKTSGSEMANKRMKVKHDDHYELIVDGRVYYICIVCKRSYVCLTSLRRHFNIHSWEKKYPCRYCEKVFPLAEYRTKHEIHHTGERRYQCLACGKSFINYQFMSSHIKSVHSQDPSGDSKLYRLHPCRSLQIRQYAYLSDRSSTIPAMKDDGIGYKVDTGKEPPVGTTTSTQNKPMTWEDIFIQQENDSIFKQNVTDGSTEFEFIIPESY
inactive: [1] 0.046 | [2] -0.082 | [3] 0.003 | [4] 0 | [5] -0.015

ZC3H13 (UniProt Q5T200)
inactive: [1] -0.005 | [2] -0.039 | [3] 0.013 | [4] -0.061 | [5] 0.136

ZMYM1 (UniProt Q5SVZ6)
inactive: [1] 0.009 | [2] 0.099 | [3] -0.012 | [4] 0 | [5] -0.2

YEATS4 (UniProt O95619)
inactive: [1] -0.014 | [2] 0.05 | [3] -0.029 | [4] 0.046 | [5] 0.25

VRK2 (UniProt Q86Y07)
inactive: [1] 0.004 | [2] 0 | [3] -0.242 | [4] -0.023 | [5] -0.018

VAV3 isoform 4 (UniProt Q9UKW4)
inactive: [1] 0.089 | [2] -0.012 | [3] 0.096 | [4] 0.001 | [5] -0.391

UQCC2 (UniProt Q9BRT2)
inactive: [1] 0.008 | [2] 0.019 | [3] -0.056 | [4] -0.057 | [5] 0.095

XAB2 (UniProt Q9HCS7)
inactive: [1] -0.009 | [2] 0.05 | [3] 0 | [4] -0.018 | [5] 0.035

WDR91 (UniProt A4D1P6)
inactive: [1] -0.009 | [2] 0.027 | [3] 0.009 | [4] -0.02 | [5] 0.026

ULK3 isoform 4 (UniProt Q6PHR2)
inactive: [1] -0.015 | [2] 0.043 | [3] -0.117 | [4] -0.026 | [5] 0.125

WDR6 (UniProt Q9NNW5)
inactive: [1] -0.001 | [2] 0.02 | [3] 0.008 | [4] -0.021 | [5] -0.013

VPS39 (UniProt Q96JC1)
inactive: [1] -0.008 | [2] -0.002 | [3] -0.006 | [4] -0.009 | [5] 0.3

WRB (UniProt O00258)
inactive: [1] 0.018 | [2] -0.021 | [3] -0.029 | [4] 0 | [5] -0.191

WAC (UniProt Q9BTA9)
inactive: [1] -0.03 | [2] 0.056 | [3] -0.013 | [4] 0.041 | [5] 0.037

WDR62 isoform 4 (UniProt O43379)
UniProt O43379, sequence (O43379 whole entry, looked up): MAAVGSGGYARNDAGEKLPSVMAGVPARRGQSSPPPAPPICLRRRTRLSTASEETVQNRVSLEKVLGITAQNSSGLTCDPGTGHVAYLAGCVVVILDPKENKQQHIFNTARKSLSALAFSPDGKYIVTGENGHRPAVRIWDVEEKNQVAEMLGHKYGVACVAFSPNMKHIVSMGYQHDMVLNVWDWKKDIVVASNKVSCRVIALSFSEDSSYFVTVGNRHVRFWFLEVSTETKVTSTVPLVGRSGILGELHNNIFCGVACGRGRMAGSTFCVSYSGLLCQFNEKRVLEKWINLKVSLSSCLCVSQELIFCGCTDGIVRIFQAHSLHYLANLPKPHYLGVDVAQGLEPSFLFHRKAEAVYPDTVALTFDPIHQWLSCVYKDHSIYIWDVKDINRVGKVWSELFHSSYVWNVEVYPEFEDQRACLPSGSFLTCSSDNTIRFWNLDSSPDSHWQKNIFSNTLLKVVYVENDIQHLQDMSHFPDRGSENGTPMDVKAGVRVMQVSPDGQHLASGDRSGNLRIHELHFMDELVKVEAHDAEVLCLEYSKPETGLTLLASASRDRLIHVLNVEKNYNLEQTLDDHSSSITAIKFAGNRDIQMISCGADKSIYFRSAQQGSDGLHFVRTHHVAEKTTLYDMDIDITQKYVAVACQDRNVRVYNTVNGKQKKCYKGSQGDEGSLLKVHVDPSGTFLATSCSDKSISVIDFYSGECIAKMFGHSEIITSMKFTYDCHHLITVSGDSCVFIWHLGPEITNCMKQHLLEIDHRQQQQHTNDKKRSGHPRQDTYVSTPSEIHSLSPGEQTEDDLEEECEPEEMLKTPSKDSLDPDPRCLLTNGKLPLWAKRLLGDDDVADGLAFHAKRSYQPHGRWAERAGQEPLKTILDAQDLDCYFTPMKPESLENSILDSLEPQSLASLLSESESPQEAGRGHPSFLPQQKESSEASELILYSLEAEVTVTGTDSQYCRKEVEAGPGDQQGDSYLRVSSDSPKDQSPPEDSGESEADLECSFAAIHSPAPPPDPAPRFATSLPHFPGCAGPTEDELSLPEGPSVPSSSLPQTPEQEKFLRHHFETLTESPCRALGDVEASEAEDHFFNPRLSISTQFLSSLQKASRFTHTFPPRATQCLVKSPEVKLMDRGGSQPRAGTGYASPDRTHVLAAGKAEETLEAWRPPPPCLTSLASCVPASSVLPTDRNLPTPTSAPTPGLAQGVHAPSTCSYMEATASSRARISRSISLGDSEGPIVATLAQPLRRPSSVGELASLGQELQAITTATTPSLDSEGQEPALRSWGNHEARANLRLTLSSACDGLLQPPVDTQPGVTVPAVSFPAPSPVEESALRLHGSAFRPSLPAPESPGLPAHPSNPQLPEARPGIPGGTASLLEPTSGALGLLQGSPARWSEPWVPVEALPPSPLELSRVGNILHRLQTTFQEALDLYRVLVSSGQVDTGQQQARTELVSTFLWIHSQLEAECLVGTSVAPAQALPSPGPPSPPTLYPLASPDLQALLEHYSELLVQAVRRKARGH
inactive: [1] 0.026 | [2] -0.004 | [3] -0.011 | [4] 0.003 | [5] 0.038

VPS16 (UniProt Q9H269)
inactive: [1] -0.035 | [2] -0.009 | [3] 0.041 | [4] 0.011 | [5] 0.005

ZNF598 isoform 3 (UniProt Q86UK7)
inactive: [1] -0.037 | [2] -0.014 | [3] 0.006 | [4] 0.034 | [5] 0.025

ZMYM4 (UniProt Q5VZL5)
inactive: [1] 0.133 | [2] -0.081 | [3] -0.054 | [4] -0.023 | [5] 0.011

ZFYVE19 (UniProt Q96K21)
inactive: [1] 0.076 | [2] 0.042 | [3] 0.012 | [4] -0.032 | [5] -0.183

Source: the supplement of paper PMC10849652
